# DPM-DC inhibit – S. pneumoniae DPM-DC inhibitors, primary screen, biochemical, PK/LDH-coupled NADH fluorescence; purified DPM-DC; calls only at 10 µM; hit rate 0.49% among 65,000; AID 556, 2006;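 active means the 320 compounds with the highest percent inhibition in the single-dose primary screen, excluding strongly autofluorescent ones, cut at about 32% in these data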;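 further: kinetic rate of NADH fluorescence loss reporting ADP formed by the decarboxylase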
# A340 absorber – compound light absorbance at 340 nm, profiling panel, artefact control, biochemical, MLSMR library, data from PS, PMK, MK assays. compound absorbance at 340 nm, fold over control. fold change at 10 µM. 65,000 tested, under 10 active. AID 708, 2007;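 active means at 10 µM dose, initial 340 nm absorbance at least 2 fold that of control wells; inactive means change under 2 fold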;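 further: initial absorbance extrapolated from kinetic A340 decline of NADH oxidation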
# PMK inhibit – S. pneumoniae PMK inhibitors, primary screen, biochemical, mevalonate pathway, pilot trial included; hit rate 0.49% among 65,000; inhibition, % at 10 µM; phosphomevalonate kinase (Streptococcus pneumoniae D39); purified PMK, PK/LDH-coupled NADH absorbance 340 nm; AID 539, 2006;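 active means top-ranked compounds by inhibition in the single 10 µM screen, taking a fixed number of the strongest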;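 further: 0% = full reaction with DMSO carrier and 100% = background rate without enzyme reaction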
# MK inhibit – S. pneumoniae MK inhibitors, primary screen, biochemical, PK/LDH-coupled NADH absorbance; mevalonate kinase [Streptococcus pneumoniae D39]; purified MK, PK/LDH-coupled NADH absorbance 340 nm; inhibition, % at 10 µM; hit rate 0.48% among 65,000; AID 555, 2006;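 active means ranked among the strongest by inhibition in the single 10 µM screen, a fixed top-ranked set picked for dose follow-up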
# NADH coupling – inhibitors of PK/LDH coupling enzymes, profiling panel, artefact control, biochemical, MLSMR library | coupled PK/LDH NADH assays, four targets | IC50, µM (titrated, usually from 10 µM), for inactives: at the highest dose inhibition | AID 774, 2007 | hit rate 0.02% among 65,000;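 active means single-dose screening hits from any of four coupled enzyme assays that gave an IC50 when retested across doses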;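 further: the DPM-DC format reads NADH fluorescence rather than 340 nm absorbance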
# Autofluor 339 – intrinsic fluorescence of library compounds, ex339/em460 – biochemical, MLSMR library, data from DPM-DC assay, artefact control, profiling panel | compound autofluorescence, ex339/em460 nm, NADH buffer; hits give high values; 1 = no-compound wells, NADH background | fluorescence fold increase at 10 µM | hit rate 5.5% among 65,000;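 active means at 10 µM, mean starting fluorescence two-fold or more over control wells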;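 further: signal is the first read of a kinetic run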
# Active calls of the source: *; i = inactive; x = no result given; + = active, no number; ! = a repeat was not active. Rows were chosen to be rich in hits. Some 6.8% of all compounds tested hit in one or more screens of this group.
SMILES,DPM-DC inhibit,A340 absorber,PMK inhibit,MK inhibit,NADH coupling,Autofluor 339
Nn1c(SCc2nc3ccccn3c2Br)nnc1-c1cccnc1,i,1,7,0,2%,1.1
CCCN(CCC)C(=O)c1ccc2c(c1)N(Cc1ccccc1)C(=O)CS2=O (configuration not stated),i,1,3,10,4%,1
O=C(NCc1ccco1)C1CCCN(S(=O)(=O)c2cccc3cccnc23)C1 (configuration not stated),i,1,10,4,5%,1
C=CCOC(=O)COc1ccc2c(C)c(C)c(=O)oc2c1C,x,1,10,5,4%,2.4*
COc1cc(C)nc(Nc2nc(C)c(C(C)=O)s2)n1,i,1.1,4,1,3%,1.1
CCC(COC(=O)Nc1cccc(C)c1)NC(=O)OCC(C)C (configuration not stated),i,0.99,11,6,6%,1.1
O=C(NCc1ccco1)c1cc2nc(-c3ccc4c(c3)OCO4)cc(C(F)(F)F)n2n1,x,1,16,10,13%,3.7*
CN(C)c1ccc(CN2CCCCCC2)cc1,i,1,14,3,6%,1
COc1cc2c(N3CCOCC3)cc(O)c(CC(=O)Nc3ccccc3)c2cc1OC,x,1,10,5,4%,3.1*
COc1cc2cc(C(c3nnnn3Cc3ccc(F)cc3)N3CCCCCC3)c(=O)[nH]c2cc1OC (configuration not stated),i,1.1,5,7,9%,2.1*
Cc1ccc(-c2nn(C)c(=O)c3ccccc23)cc1CNC(=O)c1ccco1,i,1,8,6,6%,1
CCCCC(CC)Cn1c(N)c(C#N)c2nc3ccccc3nc21 (configuration not stated),x,1,12,3,8%,5*
CCc1c(-c2ccccc2)nc2nc(C)c(C)nn12,x,1.1,0,5,3%,2.1*
Cc1onc(-c2ccccc2)c1C(=O)Nc1ccc2c(C)cc(=O)oc2c1,x,1.1,0,6,3%,2.2*
COc1ccc(-c2nc(C#N)c(NCCCN3CCOCC3)o2)cc1,x,1.1,0,4,2%,2.1*
Cc1sc(NC(=O)c2oc3ccccc3c2C)c(C#N)c1C,x,1.2,4,1,3%,3.8*
c1ccc(Cn2nnc3c(Nc4ccc5c(c4)OCO5)nc(C4CC4)nc32)cc1,x,1.1,0,0,0%,3.7*
O=C(CC1(C(F)(F)F)OCCO1)Nc1ccc2c(c1)OCO2,i,1,4,11,5%,1.1
Cc1cc(N2CCN(C(=O)c3ccco3)CC2)n2ncnc2n1,i,1,18,42*,20%,1.1
CCOc1nc(-c2ccc(OC)cc2)ccc1-c1noc(C)n1,x,1.2,8,6,7%,3.8*
CCCN(CCC)c1nc2ccccc2nc1C(C#N)C(=O)OCCOC (configuration not stated),i,1,5,7,4%,1.5
Cc1sc2nc3n(c(=O)c2c1C)CCCS3,i,1.1,2,2,2%,1.1
COc1cccc(C(=O)Nc2ccc3nc(N4CCN(c5ncccn5)CC4)cc(C)c3c2)c1OC,i,1,0,10,5%,1.4
CC#CCN(CC#CC)S(=O)(=O)c1ccc(-n2cnnn2)c(OC)c1,i,0.97,6,10,5%,1
COc1ccc(C(=O)Nc2cccc3c2C(=O)NC3=O)cc1S(=O)(=O)N1CCOCC1,i,1.1,25*,4,14%,1.5
SMILES,DPM-DC inhibit,A340 absorber,PMK inhibit,MK inhibit,NADH coupling,Autofluor 339
Cc1ccc(-n2c(Cc3cccn3C)nnc2SCC(=O)NCc2ccco2)cc1,i,1,7,7,5%,1.2
Cc1ccc(C(=O)Nc2sc3c(c2C(=O)O)CCCCC3)o1,i,1.2,14,0,7%,1.1
COCCNC(=O)c1c(N)n(CCC2=CCCCC2)c2nc3ccccc3nc12,x,1,3,16,2%,2.5*
CCn1c(SCC(=O)Nc2ccc(NC(=O)c3ccco3)c(OC)c2)nc2ccccc2c1=O,x,1,9,0,5%,5.2*
OC(CN1CCN(c2ccccc2)CC1)c1ccc2c(c1)CCN2 (configuration not stated),i,1,0,3,1%,1.1
Cc1nc2cc(C(=O)O)ccc2s1,i,0.99,14,4,6%,1.1
O=C(CSc1cc(Cl)ccc1Cl)NCC1CCCO1 (configuration not stated),i,1,25*,0,8%,1.1
CCOC(=O)c1c(NC(=O)c2noc3c2CCCC3)sc2c1CCCC2,i,1,10,8,11%,1.2
CCN(CC)C(=O)C1CCCN(C/C(C)=C/c2ccccc2)C1 (configuration not stated),i,1.1,26*,36,21%,1.1
CC(=O)Nc1ccc(C2Nc3ccccc3C(=O)N2C2CCCCC2)cc1 (configuration not stated),x,1,10,3,7%,2.2*
COc1ccc(CNc2oc(C)nc2C#N)cc1,i,1,8,7,5%,1
CC1(C)Cc2c(sc3nc(SCC(=O)O)[nH]c(=O)c23)CO1,i,1.1,0,13,6%,1.2
COC(=O)c1cc(COc2ccc3oc(C)c(C(=O)OC)c3c2)c(C)o1,i,1,9,3,4%,1.1
Cn1c(=O)c2c(nc3sccn32)n(C)c1=O,i,0.99,20,0,3%,1.1
CCOc1ccc2cc(C#N)c(SCC(=O)N3CCC(C)CC3)nc2c1,i,1,9,12,6%,2.5*
Cn1cnnc1SCc1ccc(-c2ccc(Br)cc2)o1,i,0.98,16,5,7%,1
O=c1oc2c3c4c(cc2cc1-c1nc2ccccc2[nH]1)CCCN4CCC3,x,0.9,71*,21,11%,2.1*
Cc1cc(N2CCOCC2)nc2cc(O)ccc12,x,1.1,3,5,4%,2.2*
CSc1ncc(Cl)c(C(=O)Nc2nnc(SC)s2)n1,+,1,0,8,32%,1
Nc1nnc(-c2ccco2)s1,i,1,0,3,4%,1
